# Test results taken from PubChem BioAssay (NCI).
# This is part of a sample that, as a whole, favours compounds with a hit. Of some 83,000 tested, about 20% had one in any assay.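 Each cell line was grown in a 96-well plate and treated with one concentration of compound for 48 hours. Values below 10 were considered active.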 A number with no mark means an inactive call. The source made the active and inactive calls.
# Key:
# Assay in all cases: NCI-60 one-dose screen, 48 h (100 = growth as untreated, 0 = no growth, -100 = all killed)
# Conditions in all cases: 10 µM unless noted
# SK-MEL-2 melanoma = test system: SK-MEL-2 melanoma
# EKVX NSCLC = test system: EKVX NSCLC
# SN12C renal = test system: SN12C renal
# UO-31 renal = test system: UO-31 renal
# TK-10 renal = test system: TK-10 renal
# A498 renal = test system: A498 renal
# CCRF-CEM leukemia = test system: CCRF-CEM leukemia
# MOLT-4 leukemia = test system: MOLT-4 leukemia
# SR leukemia = test system: SR leukemia
# RPMI-8226 leukemia = test system: RPMI-8226 leukemia
# OVCAR-8 ovarian = test system: OVCAR-8 ovarian
# OVCAR-5 ovarian = test system: OVCAR-5 ovarian
# OVCAR-4 ovarian = test system: OVCAR-4 ovarian
# SK-OV-3 ovarian = test system: SK-OV-3 ovarian
# IGROV1 ovarian = test system: IGROV1 ovarian
# OVCAR-3 ovarian = test system: OVCAR-3 ovarian
# HS 578T breast = test system: HS 578T breast
# NCI/ADR-RES ovarian = test system: NCI/ADR-RES ovarian
# ACHN renal = test system: ACHN renal
# CAKI-1 renal = test system: CAKI-1 renal
Structure (SMILES),growth (SK-MEL-2 melanoma),growth (EKVX NSCLC),growth (SN12C renal),growth (UO-31 renal),growth (TK-10 renal),growth (A498 renal),growth (CCRF-CEM leukemia),growth (MOLT-4 leukemia),growth (SR leukemia),growth (RPMI-8226 leukemia),growth (OVCAR-8 ovarian),growth (OVCAR-5 ovarian),growth (OVCAR-4 ovarian),growth (SK-OV-3 ovarian),growth (IGROV1 ovarian),growth (OVCAR-3 ovarian),growth (HS 578T breast),growth (NCI/ADR-RES ovarian),growth (ACHN renal),growth (CAKI-1 renal)
COc1ccc2c(c1)[n+](=O)c(/C=C/C(=O)c1cc(OC)c(OC)c(OC)c1)c(C)n2[O-],56%,71.3%,40.5%,49.1%,62.9%,99.3%,-25.9% (active),0.943% (active),-10.6% (active),-45.8% (active),3.84% (active),84%,62.8%,102%,32.1%,19.4%,90.7%,52.8%,,
N#CC1c2ccccc2C=CN1C(=O)N(c1ccccc1)c1ccccc1 (centres undefined),88.2%,102%,76.1%,36.5%,32.1%,,3.82% (active),3.19% (active),1.1% (active),,76%,107%,77%,110%,13.5%,-34.3% (active),52.9%,96.2%,12.3%,2.37% (active)
N#Cc1c(-c2ccccc2)cc(-c2ccccc2)n(CC(=O)O)c1=O,28%,81.4%,70%,68.9%,84.2%,,56.3%,63.8%,25%,50.4%,,94.4%,93%,99.9%,61.4%,17.7%,51.6%,26.2%,76.1%,47.3%
COCCOCCOCCOCCOc1ccc2c(c1)C(=O)c1nc3ncccc3c(=O)n1-2,6.22% (active),10.5%,-93% (active),-7.56% (active),-77.4% (active),-100% (active),5.42% (active),-28.7% (active),-86.3% (active),-55.5% (active),0.221% (active),-98.6% (active),-15.3% (active),-4.3% (active),7.34% (active),-60.7% (active),-25.2% (active),0.343% (active),-19.5% (active),
CNNc1ncnc2c1cnn2-c1ccc(S(N)(=O)=O)cc1,98.3%,106%,105%,94.3%,102%,112%,81.6%,86.6%,65.6%,94%,81.8%,99.8%,106%,115%,104%,87.7%,,87%,93%,
COc1cc(/C=C2\SC(N3CCCCC3)=NC2=O)ccc1OCCCCCCOc1ccc(/C=C2\SC(N3CCCCC3)=NC2=O)cc1OC,2.01% (active),31.4%,25.3%,33.5%,,7.57% (active),1.05% (active),7.46% (active),0.724% (active),-5.76% (active),8.07% (active),40.6%,21%,41.9%,19.5%,-82.9% (active),7.66% (active),0.636% (active),23.1%,4.5% (active)
CC(=O)O[C@H]1CC[C@@]2(C)C(=CC[C@@H]3[C@@H]2CC[C@]2(C)C(c4cccnc4)=CC[C@@H]32)C1,23.6%,49.5%,96.7%,33.5%,90.8%,91.5%,48.3%,,30.8%,,,95.6%,47.2%,76.7%,62.6%,70.3%,-7.37% (active),45.4%,44.7%,
CN1CCC[C@@H]1CCO[C@](C)(c1ccccc1)c1ccc(Cl)cc1,90.4%,69.3%,66.5%,36.9%,,88.1%,65.2%,67.7%,59.7%,70.4%,88.1%,73.6%,75.6%,73.9%,63.6%,100%,80.9%,76.5%,65.9%,71%
C(=C1c2ccccc2-c2ccccc21)c1ccccn1,54.2%,70.6%,80.3%,79.6%,91.7%,97.8%,85.5%,67.3%,22.6%,,93.4%,87.3%,70.7%,95.5%,74.1%,53.1%,65.4%,31.1%,,52%
COc1cccc(/C=N\NC(=O)c2ccncc2)c1O,43.8%,78.8%,62.8%,29%,41.1%,,11%,13.9%,21%,,58.7%,67%,31.7%,56.8%,65.1%,13.6%,,25.3%,31.2%,13.2%
CCOC(CNCc1cc(C)c2[nH]c3ccccc3c2c1C)OCC,62.2%,90%,69.7%,45.1%,77.3%,39.8%,77.5%,62.5%,77.4%,,89.5%,99.3%,58.7%,93.1%,83.9%,83.9%,84.6%,77.2%,,71.4%
O=C(Nc1ccccc1)c1cc(-n2cnc([N+](=O)[O-])c2)cc(-n2cnc([N+](=O)[O-])c2)n1,103%,107%,103%,92.3%,112%,114%,89.3%,94.2%,84.2%,86.1%,92.7%,109%,100%,104%,126%,105%,96.7%,111%,100%,
CCOc1nc(-c2ccco2)n2nc(-c3ccco3)cc2n1,117%,95%,104%,91.1%,,83.5%,102%,114%,123%,84.4%,97%,108%,87.2%,110%,106%,122%,95.7%,99.5%,95.5%,95.9%
CC(C)CC1NC(=O)C(CCCN)NC(=O)C(C(C)C)NC(=O)C2CCCN2C(=O)C(Cc2ccccc2)NC(=O)C(CC(C)C)NC(=O)C(CCCN)NC(=O)C(C(C)C)NC(=O)C2CCCN2C(=O)C(Cc2ccccc2)NC1=O (centres undefined),-94% (active),-87.3% (active),-82.2% (active),-20% (active),,-70.1% (active),-59.3% (active),-51.3% (active),-38.7% (active),-54.9% (active),-42.1% (active),-44.7% (active),9.59% (active),-77.2% (active),-34.9% (active),-73.1% (active),-52.5% (active),0.435% (active),-19.8% (active),-14.8% (active)
CSc1nc(Nc2ccc(S(=O)(=O)Nc3ccon3)cc2)c(C#N)c(-c2ccc(Cl)cc2)n1,99.3%,98.5%,108%,86%,,93.3%,6.79% (active),-20.8% (active),-37.8% (active),71.3%,95.7%,106%,113%,108%,96.6%,122%,106%,102%,90.2%,102%
